Laboratory results: the supplement of paper PMC12645437, “Orthogonal IMiD-Degron Pairs Induce Selective Protein Degradation in Cells” (ACS Chemical Biology, 2025)
In all, about 8,300 sequences were measured (“log2 fold change of degron read counts, EGFP-low vs EGFP+ sorted cells (limma voom), compound-induced degradation”: median about -1.1, highest 2% from about 3.2 on). For the sample, the highest values were picked, then their nearest neighbours and some sequences at random.

T1: CRBN, Q96SW2
T1 chain: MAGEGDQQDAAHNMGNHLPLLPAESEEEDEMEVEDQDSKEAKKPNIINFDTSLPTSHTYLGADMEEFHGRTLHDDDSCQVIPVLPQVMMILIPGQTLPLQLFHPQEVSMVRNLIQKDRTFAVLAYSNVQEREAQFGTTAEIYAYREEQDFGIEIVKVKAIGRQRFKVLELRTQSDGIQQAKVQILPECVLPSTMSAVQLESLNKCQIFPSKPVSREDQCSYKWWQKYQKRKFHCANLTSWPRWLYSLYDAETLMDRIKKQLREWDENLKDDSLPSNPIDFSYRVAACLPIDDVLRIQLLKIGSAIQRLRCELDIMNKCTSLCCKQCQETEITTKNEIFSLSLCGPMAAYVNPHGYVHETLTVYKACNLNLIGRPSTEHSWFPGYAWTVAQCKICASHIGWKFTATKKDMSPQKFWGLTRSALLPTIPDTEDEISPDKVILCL


Target: T1, CRBN, Q96SW2
Assay: log2 fold change of degron read counts, EGFP-low vs EGFP+ sorted cells (limma voom), compound-induced degradation; higher = more compound-induced degradation of the degron-EGFP fusion; degrons are variants of IKZF1/3 zinc finger 2; compound dose not given here
Conditions: Jurkat, 18 h
[1] = compound: compound 19 (5-tert-butyl-thalidomide)
[2] = compound: compound 22 (5-morpholino-thalidomide)
[3] = compound: compound 33 (diphenyl IMiD analogue)
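Also: pooled lentiviral library of zinc finger degron-EGFP fusions in mCherry-positive Jurkat cells, FACS-sorted after compound exposure, with degron abundance counted by next-generation sequencing.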

| Sequence | log2 fold change of degron read counts [1] | log2 fold change of degron read counts [2] | log2 fold change of degron read counts [3] | log2 fold change of degron read counts (compound: thalidomide) |
| --- | --- | --- | --- | --- |
| FFCDICGAYFTQKGNLLRHIKL [46F_47F_49D_50I_52G_53A_54Y_55F_67L_, Q9UKT9] | 2.55 | 1.36 | -0.119 | -1.9 |
| FYCPICGAGFTQKGNLLRHIKL [46F_47Y_49P_50I_52G_53A_54G_55F_67L_, Q9UKT9] | 2.99 | 2.02 | 2.1 | -0.123 |
| FLCPICGAGFTQKGNLLRHIKL [46F_47L_49P_50I_52G_53A_54G_55F_67L_, Q9UKT9] | 1.86 | 0.187 | 1.6 | 1.01 |
| FSCPICGAGFTQKGNLLRHIKL [46F_47S_49P_50I_52G_53A_54G_55F_67L_, Q9UKT9] | 2.83 | 1.27 | 1.76 | 0.755 |
| FWCPICGAGFTQKGNLLRHIKL [46F_47W_49P_50I_52G_53A_54G_55F_67L_, Q9UKT9] | 3.3 | 2.73 | 1.87 | 0.518 |
| FVCPICGAGFTQKGNLLRHIKL [46F_47V_49P_50I_52G_53A_54G_55F_67L_, Q9UKT9] | 1.09 | 3.08 | 2.04 | 2.98 |
| FTCPICGAGFTQKGNLLRHIKL [46F_47T_49P_50I_52G_53A_54G_55F_67L_, Q9UKT9] | 1.55 | 2.19 | 2.35 | 2.4 |
| FGCPICGAGFTQKGNLLRHIKL [46F_47G_49P_50I_52G_53A_54G_55F_67L_, Q9UKT9] | 3.28 | 1.32 | 2.32 | 0.446 |
| FDCPICGAGFTQKGNLLRHIKL [46F_47D_49P_50I_52G_53A_54G_55F_67L_, Q9UKT9] | 2.33 | -0.146 | 0.564 | 1.11 |
| FKCPICGAGFTQKGNLLRHIKL [46F_47K_49P_50I_52G_53A_54G_55F_67L_, Q9UKT9] | 2.08 | -0.359 | -0.702 | 0.6 |
| FRCPICGAGFTQKGNLLRHIKL [46F_47R_49P_50I_52G_53A_54G_55F_67L_, Q9UKT9] | 2.23 | 1.8 | 2.28 | 1.55 |
| FACPICGAGFTQKGNLLRHIKL [46F_47A_49P_50I_52G_53A_54G_55F_67L_, Q9UKT9] | 3.61 | 1.67 | 0.663 | 0.803 |
| FQCPICGAGFTQKGNLLRHIKL [46F_47Q_49P_50I_52G_53A_54G_55F_67L_, Q9UKT9] | 2.39 | 2.05 | 1.77 | 3.69 |
| FECDQCGAYFTQKGNLLRHIKL [46F_47E_49D_50Q_52G_53A_54Y_55F_67L_, Q9UKT9] | -2.99 | -3.59 | -2.13 | -2.26 |
| FGCDQCGATFTQKGNLLRHIKL [46F_47G_49D_50Q_52G_53A_54T_55F_67L_, Q9UKT9] | -1.78 | -2.27 | -1.3 | -2.71 |
| FWCEICGAFFTQKGNLLRHIKL [46F_47W_49E_50I_52G_53A_54F_55F_67L_, Q9UKT9] | 3.03 | 3.13 | 2.12 | -0.452 |

| Sequence | log2 fold change of degron read counts [1] | log2 fold change of degron read counts [2] | log2 fold change of degron read counts [3] | log2 fold change of degron read counts (compound: thalidomide) |
| --- | --- | --- | --- | --- |
| FTCPICGAIFTQKGNLLRHIKL [46F_47T_49P_50I_52G_53A_54I_55F_67L_, Q9UKT9] | -0.365 | 1.34 | 2.33 | 2.71 |
| FFCDICGALFTQKGNLLRHIKL [46F_47F_49D_50I_52G_53A_54L_55F_67L_, Q9UKT9] | 2.27 | 1.43 | 0.356 | -1.44 |
| FKCPVCGAEFTQKGNLLRHIKL [46F_47K_49P_50V_52G_53A_54E_55F_67L_, Q9UKT9] | -1.33 | -1.7 | -2.52 | -0.999 |
| FNCNICGAAFTQKGNLLRHIKL [46F_47N_49N_50I_52G_53A_54A_55F_67L_, Q9UKT9] | 1.61 | 0.951 | 0.00357 | -0.128 |
| LNCPICGFHCTQKGNLLRHIKL [46L_47N_49P_50I_52G_53F_54H_55C_67L_, Q9UKT9] | 1.34 | 0.56 | 0.934 | 1.12 |
| LFCPICGFHCTQKGNLLRHIKL [46L_47F_49P_50I_52G_53F_54H_55C_67L_, Q9UKT9] | 2.94 | 3.37 | 2.6 | 1.88 |
| LSCPICGFHCTQKGNLLRHIKL [46L_47S_49P_50I_52G_53F_54H_55C_67L_, Q9UKT9] | 2.37 | 2.02 | 2.39 | 2.28 |
| LQCPICGFHCTQKGNLLRHIKL [46L_47Q_49P_50I_52G_53F_54H_55C_67L_, Q9UKT9] | 0.55 | 1.17 | 1.51 | 3.3 |
| LHCPICGFHCTQKGNLLRHIKL [46L_47H_49P_50I_52G_53F_54H_55C_67L_, Q9UKT9] | 2.33 | 2.45 | 2.55 | 1.95 |
| LECPICGFHCTQKGNLLRHIKL [46L_47E_49P_50I_52G_53F_54H_55C_67L_, Q9UKT9] | -0.151 | -0.655 | 1.91 | 2.84 |
| LDCPICGFHCTQKGNLLRHIKL [46L_47D_49P_50I_52G_53F_54H_55C_67L_, Q9UKT9] | 1.47 | 0.38 | 0.522 | 1.41 |
| LVCPICGFHCTQKGNLLRHIKL [46L_47V_49P_50I_52G_53F_54H_55C_67L_, Q9UKT9] | 0.161 | 2 | 1.81 | 2.57 |
| LWCPICGFHCTQKGNLLRHIKL [46L_47W_49P_50I_52G_53F_54H_55C_67L_, Q9UKT9] | 2.74 | 3.54 | 2.74 | 1.65 |
| LMCPICGFHCTQKGNLLRHIKL [46L_47M_49P_50I_52G_53F_54H_55C_67L_, Q9UKT9] | 0.0156 | 1.21 | 2.51 | 2.06 |
| LYCPICGFHCTQKGNLLRHIKL [46L_47Y_49P_50I_52G_53F_54H_55C_67L_, Q9UKT9] | 3.13 | 3.49 | 2.61 | 1.83 |
| LTCPICGFHCTQKGNLLRHIKL [46L_47T_49P_50I_52G_53F_54H_55C_67L_, Q9UKT9] | 1.1 | 2.57 | 2.47 | 2.78 |
